Rows were chosen to be rich in hits. Some 2.3% of all compounds tested hit in one or more screens of this group.
ERp5 block: blocks human ERp5 reductase activity on insulin; ERp5 insulin aggregation, absorbance 650 nm, 90 min; AID 651711; 0.05% of 350,000 active; inhibition, % at 9.99 µM;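 active means mean replicate inhibition above about 25%, with every replicate also reaching it, limit read from the data, passing the limit was not always enough; inconclusive means only one of those two criteria met; inactive means neither criterion met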
Target sequence (Q15084 whole entry, looked up): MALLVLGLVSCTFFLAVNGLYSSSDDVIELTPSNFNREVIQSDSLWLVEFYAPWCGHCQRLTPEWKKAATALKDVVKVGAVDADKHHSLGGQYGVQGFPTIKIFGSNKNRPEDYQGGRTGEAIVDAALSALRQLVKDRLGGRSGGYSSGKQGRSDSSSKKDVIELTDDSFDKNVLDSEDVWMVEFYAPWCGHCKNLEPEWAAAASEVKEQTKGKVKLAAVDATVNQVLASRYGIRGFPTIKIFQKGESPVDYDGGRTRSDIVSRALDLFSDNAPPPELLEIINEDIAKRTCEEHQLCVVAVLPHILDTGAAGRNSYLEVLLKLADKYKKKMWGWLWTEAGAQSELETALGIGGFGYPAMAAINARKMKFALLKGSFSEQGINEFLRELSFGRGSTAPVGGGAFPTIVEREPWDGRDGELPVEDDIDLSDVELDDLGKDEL
DENV2 CPE: protects cells from dengue virus 2 cytopathic effect. DENV2-infected cells, cytopathic effect rescue, plate reader. CPE inhibition, % at 9.99 µM. 1.7% of 350,000 active; in the data active means CPE inhibition above about 20%, passing the limit was not always enough; inconclusive means no clear call, values can overlap the other calls; tested in BHK-21 cells
Rtt109 HAT inh: C. albicans Rtt109 histone acetyltransferase inhibition. AID 540336. 0.16% of 330,000 active. Q5AAJ8. purified Rtt109/Vps75, ThioGlo CoA-SH fluorescence, 4 h. inhibition, % at 34.9 µM;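 active means inhibition of at least 50% in every replicate; inconclusive means best replicate reaches 50% inhibition but some replicates fall short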
PDI turbidity: blocks human protein disulfide isomerase activity | P07237 | PDI insulin aggregation turbidity, A650, 90 min | inhibition, % at 10 µM | 0.052% of 350,000 active | AID 588391;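 active means mean inhibition across replicates of 30% or more, whatever share of single replicates reach that level; inconclusive means mean inhibition below 30% while every single replicate reaches 30%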
SIRT5 block: sirtuin-5 (human) deacylase inhibition; Purified SirT5, succinyl-peptide AMC, trypsin-coupled fluorescence; inhibition, % at 15 µM; 1.1% of 330,000 active; in the data active means inhibition above about 15%; inconclusive means no clear call, values can overlap the other calls
Each line names hits and unclear results; the compound was inactive in the other large screens; ! = not active in a repeat.

CCOC(=O)C[C@@H]1OC2CCCCC2N1S(=O)(=O)c1ccc(C)cc1 (stereo not given in full)	none (no result: Rtt109 HAT inh, PDI turbidity)
CC(C)NC(=O)Nc1ccc2c(c1)C(=O)N([C@@H](C)CO)C[C@H](C)[C@@H](CN(C)Cc1ccc(Oc3ccccc3)cc1)O2	none (no result: Rtt109 HAT inh, PDI turbidity)
O=C(C1CCC1)N1CC2(C1)[C@H](c1ccccc1)[C@@H](CO)N2Cc1ccccc1F	none (no result: Rtt109 HAT inh, PDI turbidity)
O=C(C[C@H]1C[C@@H]2c3cc(NC(=O)C4CCOCC4)ccc3O[C@@H]2[C@H](CO)O1)NCc1ccc(Cl)cc1	none (no result: Rtt109 HAT inh, PDI turbidity)
CCC(=O)Nc1ccc2c(c1)C(=O)N(C)C[C@@H](OC)[C@H](C)CN(C(=O)c1ccccn1)[C@@H](C)CO2	DENV2 CPE 27 (no result: Rtt109 HAT inh, PDI turbidity)
CCc1ccccc1NC(=O)c1cc([N+](=O)[O-])ccc1N1CCOCC1	none
CO[C@H]1CN(C)C(=O)c2cc(NC(=O)c3ccc(-c4ccccc4)cc3)ccc2OC[C@@H](C)NC[C@@H]1C	SIRT5 block 103.1 (no result: Rtt109 HAT inh, PDI turbidity)
CC(C)NC(=O)N(C)C[C@H]1Oc2ncc(-c3ccccc3F)cc2C(=O)N([C@H](C)CO)C[C@H]1C	none (no result: Rtt109 HAT inh, PDI turbidity)
Cc1noc(C)c1NC(=O)Nc1ccc2c(c1)CC(=O)N([C@@H](C)CO)C[C@@H](C)[C@H](CN(C)S(=O)(=O)c1cccs1)O2	none (no result: Rtt109 HAT inh, PDI turbidity)
O=C1CN(C(=O)COc2cccc(F)c2)c2ccccc2N1	SIRT5 block 18 (no result: Rtt109 HAT inh, PDI turbidity)
C[C@@H]1CCCCO[C@H](CN(C)C(=O)Nc2cccc3ccccc23)[C@H](C)CN([C@@H](C)CO)C(=O)c2cc(NC(=O)Nc3ccc(F)cc3)ccc2O1	none (no result: Rtt109 HAT inh, PDI turbidity)
CC(C)C(NS(=O)(=O)c1ccc2c(c1)C(C)(C)C(=O)N2C)C(=O)NCc1ccccc1Cl (stereo not given)	DENV2 CPE 80
COc1cc(Nc2ccn3nc(-c4ccccc4Cl)cc3n2)cc(OC)c1OC	DENV2 CPE 30 (no result: Rtt109 HAT inh)
COCCNC(=O)c1cc2cc3ccc(OC)cc3nc2o1	DENV2 CPE 25.3
CCOC(=O)c1c(CSc2ccsc2)n(C)c2cc(Br)c(O)c(CN(C)C)c12	SIRT5 block 20
COc1ccc(OC)c(/C=C2\SC(=S)N(C(C(=O)O)c3ccccc3)C2=O)c1 (stereo not given)	Rtt109 HAT inh 66
C[C@@H]1CN([C@H](C)CO)C(=O)c2cccc(NC(=O)C3CC3)c2O[C@@H]1CN(C)S(=O)(=O)c1cn(C)cn1	none (no result: Rtt109 HAT inh, PDI turbidity)
O=C(C1CCCCC1)N1CC2(C1)[C@@H](c1ccccc1)[C@H](CO)N2Cc1ccccc1F	none (no result: Rtt109 HAT inh, PDI turbidity)
Cc1ccc(S(=O)(=O)Nc2ccc3c(c2)C(=O)N([C@H](C)CO)C[C@@H](C)[C@H](CN(C)S(C)(=O)=O)OCCCC[C@@H](C)O3)cc1	DENV2 CPE 36 (no result: Rtt109 HAT inh, PDI turbidity)
C[C@H]1CN([C@@H](C)CO)C(=O)Cc2cc(NS(=O)(=O)c3ccc(Cl)cc3)ccc2O[C@H]1CN(C)C(=O)Nc1ccccc1	none (no result: Rtt109 HAT inh, PDI turbidity)
CO[C@@H]1CN(C)C(=O)c2cc(NC(=O)CC(F)(F)F)ccc2OC[C@H](C)NC[C@@H]1C	none (no result: Rtt109 HAT inh, PDI turbidity)
COc1ccc(C(CNC(=O)COc2cc(C)ccc2Cl)N2CCCCC2)cc1 (stereo not given)	DENV2 CPE 37
C[C@H](CO)N1C[C@H](C)[C@H](CN(C)C)Oc2ncc(-c3ccccc3F)cc2C1=O	SIRT5 block 17 (no result: Rtt109 HAT inh, PDI turbidity)
Cc1cc(NC(=O)c2ccno2)no1	SIRT5 block 19
COc1cccc(NC(=O)N(C)C[C@H]2Oc3ncc(/C=C/c4ccccc4)cc3C(=O)N([C@H](C)CO)C[C@@H]2C)c1	none (no result: Rtt109 HAT inh, PDI turbidity)
COc1cccc(CN(C)C[C@@H]2OCc3ccccc3-c3c(n(C)c4ccccc34)C(=O)N([C@H](C)CO)C[C@H]2C)c1	SIRT5 block 29 (no result: Rtt109 HAT inh, PDI turbidity)
COc1cccc(-c2ccc(C3[C@H]4CNC[C@@H]3N4C(=O)Nc3ccc(C(F)(F)F)cc3)cc2)c1 (stereo not given in full)	DENV2 CPE 33! (no result: ERp5 block, Rtt109 HAT inh, PDI turbidity, SIRT5 block)
COC(=O)c1cc2c(ccn2-c2ccc(F)cc2)n1CC(=O)C(C)(C)C	Rtt109 HAT inh 54 (no result: DENV2 CPE)
COc1ccc(CC(N)c2csc(NC(=O)c3ccc(F)cc3)n2)cc1 (stereo not given)	none (no result: Rtt109 HAT inh, SIRT5 block)
COc1ccc(-c2nc(-c3cccc(C)c3)no2)cc1OC	SIRT5 block 17
COCC(=O)N1CC2(CN(C(=O)NC(C)C)C2)c2c(n(C)c3cc(OC)ccc23)[C@H]1CO	none (no result: ERp5 block, Rtt109 HAT inh, PDI turbidity, SIRT5 block)
CCOC(=O)C1CCN(c2ccc([N+](=O)[O-])c(C(C)=O)c2)CC1	Rtt109 HAT inh 115 (no result: DENV2 CPE)
COC(=O)N/N=C/c1cn(Cc2ccc(Cl)cc2Cl)c2ccccc12	DENV2 CPE inconclusive, SIRT5 block 20
O=C(O)CC/C(=C\c1ccc(N2CCCC2)c([N+](=O)[O-])c1)c1nc2ccccc2s1	none
C[C@H]1CN([C@@H](C)CO)C(=O)Cc2cc(NC(=O)Nc3ccc(C(F)(F)F)cc3)ccc2O[C@H]1CN(C)S(=O)(=O)c1cccs1	none (no result: Rtt109 HAT inh, PDI turbidity)
C[C@H]1CN([C@@H](C)CO)C(=O)c2cccc(NC(=O)c3ccc(-c4nccs4)cc3)c2O[C@H]1CN(C)Cc1ccc(Oc2ccccc2)cc1	SIRT5 block 21.0 (no result: Rtt109 HAT inh, PDI turbidity)
CO[C@@H]1CN(C)C(=O)c2ccc(NS(=O)(=O)c3ccc(Cl)cc3)cc2OC[C@H](C)NC[C@@H]1C	none (no result: Rtt109 HAT inh, PDI turbidity)
Cc1ccc(CNC(=O)CCc2ccc(S(=O)(=O)NCC(C)C)cc2)cc1	SIRT5 block 29
CCCNC(=O)C(Cc1ccc(I)cc1)NC(=O)c1ccc(C#N)cc1 (stereo not given)	DENV2 CPE 33 (no result: SIRT5 block)
COC(=O)C1=C(C)N(Cc2ccc(Cl)cc2)C(=S)NC1c1ccc(F)cc1 (stereo not given)	none (no result: Rtt109 HAT inh, PDI turbidity)
CN(C)c1ccc(C(=O)c2ccccc2C(=O)O)cc1[N+](=O)[O-]	SIRT5 block 28
C[C@H](CO)N1C[C@H](C)[C@@H](CN(C)CC2CC2)Oc2c(NC(=O)Cc3ccccc3)cccc2C1=O	SIRT5 block 25
COc1ccc(S(=O)(=O)Nc2ccc3c(c2)C(=O)N([C@@H](C)CO)C[C@@H](C)[C@H](CN(C)S(=O)(=O)c2cccs2)OCCCC[C@@H](C)O3)cc1	SIRT5 block 16 (no result: Rtt109 HAT inh, PDI turbidity)
COc1cccc(NC(=O)N2CCc3nc(Nc4cc(Cl)cc(Cl)c4)ncc3C2)c1	none (no result: Rtt109 HAT inh, SIRT5 block)
COc1ccc(S(=O)(=O)Nc2ccc3c(c2)C(=O)N([C@@H](C)CO)C[C@@H](C)[C@@H](CN(C)S(=O)(=O)c2ccccc2)OCCCC[C@H](C)O3)cc1	DENV2 CPE 21 (no result: Rtt109 HAT inh, PDI turbidity)
CO/N=C/CC(=O)c1ccc(-c2ccccc2)cc1	SIRT5 block 28.7 (no result: Rtt109 HAT inh)
CN1CCN(C(=O)C[C@@H]2CC[C@H]3[C@@H](COC[C@@H](O)CN3C(=O)Cc3ccccc3)O2)CC1	none (no result: Rtt109 HAT inh, PDI turbidity)
